Measurements reported in PubChem BioAssay (Tox21).
Active and inactive are the calls of the source. Unless noted, calls come from the whole dose curve.

molecular target: Gonadotropin-releasing hormone receptor (Homo sapiens) (UniProt P30968); assay: Human gonadotropin-releasing hormone receptor (GnRHR) small molecule agonists, calcium flux assay in GnRHR-HEK293 cells (AID 1920063); settings: calcium flux fluorescence, agonist mode; series mostly up to 57.6 µM; activity change: at the top concentration; note: nearly all actives have a fitted effect of over 35% in size
Sequence (P30968 whole entry, looked up): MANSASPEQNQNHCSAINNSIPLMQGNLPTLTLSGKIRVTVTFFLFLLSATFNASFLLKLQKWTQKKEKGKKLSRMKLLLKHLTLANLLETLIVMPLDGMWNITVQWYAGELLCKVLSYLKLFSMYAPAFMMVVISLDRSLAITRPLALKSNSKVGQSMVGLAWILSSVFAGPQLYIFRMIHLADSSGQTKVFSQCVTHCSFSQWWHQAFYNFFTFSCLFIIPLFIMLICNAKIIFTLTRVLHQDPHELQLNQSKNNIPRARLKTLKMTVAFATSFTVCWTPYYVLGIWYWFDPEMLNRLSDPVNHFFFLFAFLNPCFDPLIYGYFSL
How it was run: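 Compounds dissolved in DMSO are pin-transferred onto dye-loaded GnRHR-HEK293 cells, which were seeded 18 h before at 37 C/5% CO2. Calcium signal is read as fluorescence intensity at 1 s intervals for 3 min.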
% is set by controls: 0 for no effect and ±100 for the full control effect.

| SMILES | activity change |
| --- | --- |
| CNCc1cc(F)ccc1Oc1ccc(Cl)c(Cl)c1 | 10.4% (inactive) |
| CC(C)(C)c1cc(/C=C2\SC(=N)NC2=O)cc(C(C)(C)C)c1O | 0.027% (inactive) |
| CN(C)CCN(Cc1ccccc1)c1ccccn1 | 9.86% [at 26.4 µM, active compounds read high] (inactive) |
| O=c1[nH]c(=O)n([C@H]2C[C@H](O)[C@@H](CO)O2)cc1F | 0.201% [at 26.4 µM, active compounds read high] (inactive) |
| O=S(=O)(Oc1ccc(Cl)cc1)c1ccccc1 | -0.517% (inactive) |
| CCc1ncc(C)[nH]1 | -0.274% (inactive) |
| O=C1CCCc2c1cc1ccc3cccc4ccc2c1c34 | -0.27% (inactive) |
| CC(C)(C)CC(C)(C)c1ccccc1O | 18.9% (inactive) |
| CCCCC/C=C\C/C=C\CCCCCCCC(=O)NC(C)c1ccccc1 (stereo not given) | -1.43% [at 26.4 µM, active compounds read high] (inactive) |
| Oc1ccc2c(c1)-c1ccccc1C2 | -0.441% (inactive) |
| CSC(=O)c1cccc2nnsc12 | -1.09% (inactive) |
| CCC[C@@H]1C[C@@H](C(=O)N[C@@H]([C@H]2O[C@H](SC)[C@H](O)[C@@H](O)[C@H]2O)[C@@H](C)O)N(C)C1 | -1.13% [at 26.4 µM, active compounds read high] (inactive) |
| CCCCCCCCCCCCCCCCCCNC(=O)OC1CCN(C(=O)OC[C@H](COC(=O)N(Cc2cccc[n+]2CC)C(=O)c2ccccc2OC)OC)CC1 | 0.576% [at 26.4 µM, active compounds read high] (inactive) |
| CC(=O)/C=C/C=C1/C2CCC(C2)C1(C)C (stereo not given) | -1.13% [at 26.4 µM, active compounds read high] (inactive) |
| Cc1c(-c2ccccc2)oc2c(C(=O)OCCN3CCCCC3)cccc2c1=O | -0.861% [at 26.4 µM, active compounds read high] (inactive) |
| CCN(Cc1cccnc1)C(=O)c1cccc(Cl)c1[C@]1(C)C(=O)N(Cc2ccc(OC)cc2OC)c2ccc(Cl)cc21 | -1.35% (inactive) |
| COc1cc(-c2ccc(=O)[nH]n2)ccc1OC(F)F | -1.55% [at 26.4 µM, active compounds read high] (inactive) |
| CCCCCCCCCCCCN1CCCCCC1=O | 10.7% (inactive) |
| COc1ccc(S(=O)(=O)Nc2nnc(CC(C)C)s2)cc1 | -1.11% [at 26.4 µM, active compounds read high] (inactive) |
| NC(=O)N1C(=O)C(C(=O)c2cc(Cl)cs2)c2cc(F)c(Cl)cc21 (stereo not given) | 12.9% (inactive) |

| SMILES | activity change |
| --- | --- |
| O=C(O)c1c2ccccc2cc2ccccc12 | -0.373% (inactive) |
| Cc1cc(NC(=O)C(=O)O)cc(C)c1Oc1ccc(O)c2c1CCC2 | -1.01% (inactive) |
| CCOC(=O)C1=C(C)NC(C)=C(C(=O)OCC)C1c1ccccc1/C=C/C(=O)OC(C)(C)C | -0.0851% [at 26.4 µM, active compounds read high] (inactive) |
| Cc1oc(-c2ccccc2)nc1CCOc1cccc2c1ccn2CCC(=O)O | 0.162% (inactive) |
| O=C(CCCN1CCN(c2ccc(F)cc2)CC1)NC1c2ccccc2CSc2ccccc21 (stereo not given) | -0.276% [at 26.4 µM, active compounds read high] (inactive) |
| COc1ccc(/C=C/c2cc(OC)cc(=O)o2)cc1 | 0.459% [at 26.4 µM, active compounds read high] (inactive) |
| CCCNC(C)C(=O)Nc1c(C)csc1C(=O)OC (stereo not given) | -0.491% [at 26.4 µM, active compounds read high] (inactive) |
| OCCCS | -0.339% (inactive) |
| O=C(O)COc1ccc2ccccc2c1 | 0.0227% (inactive) |
| OCCCCCO | 1.57% (inactive) |
| CC(=O)OCC(=O)[C@@]1(O)[C@H](OC(C)=O)C[C@H]2[C@@H]3CCC4=CC(=O)C=C[C@]4(C)[C@@]3(F)[C@@H](O)C[C@@]21C | -1.21% [at 26.4 µM, active compounds read high] (inactive) |
| NS(=O)(=O)c1ccc(C(=O)O)cc1 | -0.497% [at 26.4 µM, active compounds read high] (inactive) |
| O=C(O)C1(C(=O)Nc2ccc(Cl)cc2Cl)CC1 | 2.11% (inactive) |
| CC1=CC(C)C(C=O)C(C)C1 (stereo not given) | -0.246% (inactive) |
| ClCCOCCOCCCl | -0.341% (inactive) |
| CCc1c2c(nc3ccc(OC(=O)N4CCC(N5CCCCC5)CC4)cc13)-c1cc3c(c(=O)n1C2)COC(=O)[C@]3(O)CC | 1.77% [at 26.4 µM, active compounds read high] (inactive) |
| CC(COc1ccccc1)NN (stereo not given) | -0.937% [at 26.4 µM, active compounds read high] (inactive) |
| CCCCNC(=O)NCCCC | 1.01% (inactive) |
| CCOc1ccccc1OCC1CNCCO1 (stereo not given) | -2.2% [at 26.4 µM, active compounds read high] (inactive) |
| Cc1coc2ccccc2c1=O | -0.609% [at 26.4 µM, active compounds read high] (inactive) |

molecular target: KiSS-1 receptor (Homo sapiens) (UniProt Q969F8); assay: Human kisspeptin (KISS1R) small molecule agonists, calcium flux assay in KISS1R-HEK293 cells (AID 1920064; active = well fitted activation curve with a large enough effect in the repeat runs); settings: KISS1R-HEK293, calcium flux fluorescence, agonist; series mostly up to 76.8 µM; activation: at the top concentration
Sequence (Q969F8 whole entry, looked up): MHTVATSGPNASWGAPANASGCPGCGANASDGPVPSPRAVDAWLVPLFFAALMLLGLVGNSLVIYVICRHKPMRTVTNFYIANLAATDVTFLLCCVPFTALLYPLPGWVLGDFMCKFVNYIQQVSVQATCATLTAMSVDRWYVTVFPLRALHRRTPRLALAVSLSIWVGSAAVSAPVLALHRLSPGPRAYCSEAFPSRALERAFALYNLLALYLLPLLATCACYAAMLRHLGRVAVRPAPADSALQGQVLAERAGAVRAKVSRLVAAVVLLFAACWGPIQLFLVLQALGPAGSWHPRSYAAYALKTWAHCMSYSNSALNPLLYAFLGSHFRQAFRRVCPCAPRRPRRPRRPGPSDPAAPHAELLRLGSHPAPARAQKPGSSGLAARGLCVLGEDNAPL
How it was run: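 Cell line: HEK293, stable human KISS1R. Dye loading 1 h at 37 C after 18 h culture. Read: kinetic fluorescence, 480/540 nm, 3 min at 1 s intervals.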

| SMILES | activation |
| --- | --- |
| CNCc1cc(F)ccc1Oc1ccc(Cl)c(Cl)c1 | 6.28% (inactive) |
| CC(C)(C)c1cc(/C=C2\SC(=N)NC2=O)cc(C(C)(C)C)c1O | -2.24% (inactive) |
| CN(C)CCN(Cc1ccccc1)c1ccccn1 | 2.05% [at 35.3 µM] (inactive) |
| O=c1[nH]c(=O)n([C@H]2C[C@H](O)[C@@H](CO)O2)cc1F | -1.48% [at 35.3 µM] (inactive) |
| O=S(=O)(Oc1ccc(Cl)cc1)c1ccccc1 | -2.57% (inactive) |
| CCc1ncc(C)[nH]1 | -0.602% (inactive) |
| O=C1CCCc2c1cc1ccc3cccc4ccc2c1c34 | -1.59% (inactive) |
| CC(C)(C)CC(C)(C)c1ccccc1O | -0.659% (inactive) |
| CCCCC/C=C\C/C=C\CCCCCCCC(=O)NC(C)c1ccccc1 (stereo not given) | 1.8% [at 35.3 µM] (inactive) |
| Oc1ccc2c(c1)-c1ccccc1C2 | -1.23% (inactive) |
| CSC(=O)c1cccc2nnsc12 | -0.475% (inactive) |
| CCC[C@@H]1C[C@@H](C(=O)N[C@@H]([C@H]2O[C@H](SC)[C@H](O)[C@@H](O)[C@H]2O)[C@@H](C)O)N(C)C1 | 0.0758% [at 35.3 µM] (inactive) |
| CCCCCCCCCCCCCCCCCCNC(=O)OC1CCN(C(=O)OC[C@H](COC(=O)N(Cc2cccc[n+]2CC)C(=O)c2ccccc2OC)OC)CC1 | -0.31% [at 35.3 µM] (inactive) |
| CC(=O)/C=C/C=C1/C2CCC(C2)C1(C)C (stereo not given) | 1.38% [at 35.3 µM] (inactive) |
| Cc1c(-c2ccccc2)oc2c(C(=O)OCCN3CCCCC3)cccc2c1=O | -0.507% [at 35.3 µM] (inactive) |
| CCN(Cc1cccnc1)C(=O)c1cccc(Cl)c1[C@]1(C)C(=O)N(Cc2ccc(OC)cc2OC)c2ccc(Cl)cc21 | 7.25% (inactive) |
| COc1cc(-c2ccc(=O)[nH]n2)ccc1OC(F)F | 1.2% [at 35.3 µM] (inactive) |
| CCCCCCCCCCCCN1CCCCCC1=O | -0.803% (inactive) |
| COc1ccc(S(=O)(=O)Nc2nnc(CC(C)C)s2)cc1 | -0.277% [at 35.3 µM] (inactive) |
| NC(=O)N1C(=O)C(C(=O)c2cc(Cl)cs2)c2cc(F)c(Cl)cc21 (stereo not given) | 7.52% (inactive) |

| SMILES | activation |
| --- | --- |
| O=C(O)c1c2ccccc2cc2ccccc12 | 0.616% (inactive) |
| Cc1cc(NC(=O)C(=O)O)cc(C)c1Oc1ccc(O)c2c1CCC2 | -0.12% (inactive) |
| CCOC(=O)C1=C(C)NC(C)=C(C(=O)OCC)C1c1ccccc1/C=C/C(=O)OC(C)(C)C | 5.33% [at 35.3 µM] (inactive) |
| Cc1oc(-c2ccccc2)nc1CCOc1cccc2c1ccn2CCC(=O)O | -0.528% (inactive) |
| O=C(CCCN1CCN(c2ccc(F)cc2)CC1)NC1c2ccccc2CSc2ccccc21 (stereo not given) | 1.9% [at 35.3 µM] (inactive) |
| COc1ccc(/C=C/c2cc(OC)cc(=O)o2)cc1 | 3.89% [at 35.3 µM] (inactive) |
| CCCNC(C)C(=O)Nc1c(C)csc1C(=O)OC (stereo not given) | 1.15% [at 35.3 µM] (inactive) |
| OCCCS | 0.655% (inactive) |
| O=C(O)COc1ccc2ccccc2c1 | -0.336% (inactive) |
| OCCCCCO | -1.57% (inactive) |
| CC(=O)OCC(=O)[C@@]1(O)[C@H](OC(C)=O)C[C@H]2[C@@H]3CCC4=CC(=O)C=C[C@]4(C)[C@@]3(F)[C@@H](O)C[C@@]21C | -0.369% [at 35.3 µM] (inactive) |
| NS(=O)(=O)c1ccc(C(=O)O)cc1 | -0.455% [at 35.3 µM] (inactive) |
| O=C(O)C1(C(=O)Nc2ccc(Cl)cc2Cl)CC1 | 0.194% (inactive) |
| CC1=CC(C)C(C=O)C(C)C1 (stereo not given) | -0.254% (inactive) |
| ClCCOCCOCCCl | -2.47% (inactive) |
| CCc1c2c(nc3ccc(OC(=O)N4CCC(N5CCCCC5)CC4)cc13)-c1cc3c(c(=O)n1C2)COC(=O)[C@]3(O)CC | 7.75% [at 35.3 µM] (inactive) |
| CC(COc1ccccc1)NN (stereo not given) | -1.76% [at 35.3 µM] (inactive) |
| CCCCNC(=O)NCCCC | 6.35% (inactive) |
| CCOc1ccccc1OCC1CNCCO1 (stereo not given) | -0.932% [at 35.3 µM] (inactive) |
| Cc1coc2ccccc2c1=O | -1.66% [at 35.3 µM] (inactive) |
